According to PubChem BioAssay AID743279 (National Center for Advancing Translational Sciences (NCATS), 2014):
Out of some 360,000 compounds screened, about 17,000 (4.7%) were called active. Not shown: some 5% with an inconclusive outcome. No stated cut-off is given here; in the data, active means activity change below about -50%; inconclusive means mostly about -30% to -49%; inactive means weaker than that. For the sample, actives were picked, then their nearest neighbours and some compounds at random.

Assay: qHTS for Inhibitors of Inflammasome Signaling: IL-1-beta AlphaLISA Primary Screen
Conditions: THP-1 LPS/ATP IL-1B secretion, 16 h; at 57.5 µM, stronger effect = lower value
Procedure, shortened: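 Secreted IL-1B measured by AlphaLISA bead assay after 16 h compound exposure of THP-1 cells; compounds (final up to 57.5 uM) added 1 h before LPS (250 ng/mL) and ATP (1.25 mM) stimulation; lower signal means less secretion.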
On the % scale 0 is the no-effect control and ±100 the full control effect.

| Structure (SMILES) | activity change |
| --- | --- |
| COc1ccccc1-n1cnc2cc(NS(=O)(=O)c3ccccc3)ccc21 | -2.81% (inactive) |
| COc1cccc(C(NC(C)=O)c2nc(-c3cnc4ccccc4c3)cs2)c1 (stereo not given) | -1.76% (inactive) |
| O=C(Nc1ccc(OC(F)(F)F)cc1)c1ccc2c(c1)no[n+]2[O-] | -96.1% (active) |
| CCNc1c(NS(=O)(=O)c2ccc(C3CCCCC3)cc2)c(=O)oc2ccccc12 | 29.7% (inactive) |
| COc1ccc(CN(C)C(=O)c2cc(-c3ccc(C)cc3C)nc3ccccc23)c(OC)c1OC | -84.9% (active) |
| CN(C)c1ccc(CNC(=O)CN2C(=O)COc3ccc(S(=O)(=O)N4CCCC4)cc32)cc1 | 12.9% (inactive) |
| CCOC(=O)C1CCCN(C(=O)Cn2ncc3c(=O)oc4ccc(C)cc4c32)C1 (stereo not given) | 2.35% (inactive) |
| O=C(N/N=C/c1ccc(Cl)cc1)c1nc2ccc([N+](=O)[O-])cc2c(=O)[nH]1 | 7.76% (inactive) |
| CC(=O)Nc1ccc(C(=O)/C=C/c2ccc[nH]2)cc1 | -9.5% (inactive) |
| Cc1ccc(O)c(CNc2nc3ccccc3[nH]2)c1 | -5.71% (inactive) |
| O=C(CCC(=O)N1CCN(S(=O)(=O)c2ccc(Cl)cc2)CC1)NCc1cccc(C(F)(F)F)c1 | -52.1% (active) |
| CC1=C(C(=O)N(C(C)C)C(C)C)CC(CC(=O)NCC2CCCCC2)C(=O)N1Cc1ccccc1 (stereo not given) | -28.7% (inactive) |
| C=CCC[C@@H](Cc1ccc(F)cc1)C(=O)O[C@H](CNC(=O)[C@H](CC=C)CC(=O)N(CCO)Cc1ccccc1)c1ccccc1 | -58.8% (active) |
| Cc1cc(Br)cn2c(Cc3cccc(F)c3)c(-c3cccc(Br)c3)nc12 | 25.5% (inactive) |
| COCCNC(=O)CN(Cc1ccco1)C(=O)CCC(=O)Nc1nccs1 | -4.97% (inactive) |
| NC(=O)C1(Nc2ccc([N+](=O)[O-])cc2)CCCC1 | -4.02% (inactive) |
| O=C(NCCc1ccc(Cl)cc1)c1cccc(N2CCCC2=O)c1 | -5.88% (inactive) |
| CC1(C)NC(=O)N(CC(=O)Nc2ccc(-c3ccccc3)cc2)C1=O | 4.98% (inactive) |
| CC[C@]12c3[nH]c4ccc(OC)cc4c3CCN1C(=O)C(CC(=O)NCc1ccco1)C[C@@H]2C(=O)N1CCN(C(=O)C2CC2)CC1 (stereo not given in full) | 16.2% (inactive) |
| Cc1cccc(N2CCN(c3ccc(NC(=O)/C=C\C(=O)O)cc3)CC2)c1 | -21.2% (inactive) |
| COc1cccc(/C=C2\SC(=S)N(CCCC(=O)N3CCOCC3)C2=O)c1 | -22.2% (inactive) |
| CN(C)S(=O)(=O)Oc1ccccc1C(=O)Nc1ccccc1Cl | 3.38% (inactive) |
| Cc1ccc(CNC(=O)C2CCN(S(=O)(=O)c3ccc4nc5c(c(C(=O)O)c4c3)CC(C)CC5)CC2)cc1 (stereo not given) | 1.65% (inactive) |
| Cc1ccc(S(=O)(=O)N2CCN(C(=O)Cc3sc(C)nc3-c3ccc(F)cc3)CC2)c(C)c1 | -50.5% (active) |
| COc1ccccc1NC1=NC(c2ccc(Cl)cc2)N=C(N)N1 (stereo not given) | -13.3% (inactive) |
